Records with an inconclusive call do not appear. Active and inactive are the calls of the source. Calls come from the whole dose curve; as a rule, active = well fitted inhibition curve with a large enough effect; inconclusive = small, poorly fitted or top-dose-only effect; inactive = flat fitted curve, though single readings scatter.
Potency is the fitted concentration of half-maximal effect.

Sequence of Tyrosyl-DNA phosphodiesterase 1 (Homo sapiens) (Q9NUW8 whole entry, looked up): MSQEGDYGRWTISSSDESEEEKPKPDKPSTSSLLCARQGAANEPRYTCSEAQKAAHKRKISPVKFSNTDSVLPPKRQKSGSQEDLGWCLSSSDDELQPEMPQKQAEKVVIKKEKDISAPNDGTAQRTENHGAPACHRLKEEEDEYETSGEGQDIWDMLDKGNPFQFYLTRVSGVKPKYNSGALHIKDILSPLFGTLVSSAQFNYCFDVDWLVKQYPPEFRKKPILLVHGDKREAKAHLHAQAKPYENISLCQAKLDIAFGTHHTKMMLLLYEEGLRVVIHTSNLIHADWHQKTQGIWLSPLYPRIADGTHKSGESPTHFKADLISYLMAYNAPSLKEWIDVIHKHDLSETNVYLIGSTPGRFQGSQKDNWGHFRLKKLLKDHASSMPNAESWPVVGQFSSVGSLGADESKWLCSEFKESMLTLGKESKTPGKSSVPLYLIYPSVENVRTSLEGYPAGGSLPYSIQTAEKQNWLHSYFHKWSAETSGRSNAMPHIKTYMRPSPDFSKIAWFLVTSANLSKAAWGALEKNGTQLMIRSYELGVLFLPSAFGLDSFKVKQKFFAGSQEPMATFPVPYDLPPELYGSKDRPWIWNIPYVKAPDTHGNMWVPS

This assay addresses Tyrosyl-DNA phosphodiesterase 1 (Homo sapiens) (UniProt Q9NUW8). Nature of the assay: Confirmation Assay for Inhibitors of Tyrosyl-DNA Phosphodiesterase (TDP1) (AID 489007). Note: nearly all actives have a fitted effect of over 40% in size. The settings on record: recombinant human TDP1 enzymatic activity, dose-response. In short, it runs like this: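 Recombinant E. coli-expressed Tdp1 (1 nM final) was preincubated with compounds 15 min at room temperature, then reacted 5 min with 15 nM 5'-biotin/3'-phosphotyrosine-FITC DNA substrate; cleavage read as loss of AlphaScreen signal (10 ug/ml beads, 10 min).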
For the molecule `CCc1oc(C(=O)O)cc1COC`, the Potency is 31.6 µM (active).

In the case of `Cc1nc(S/C(=C\c2ccc(-c3ccc(C(=O)O)c(Cl)c3)o2)C(=O)O)n[nH]1`, the Potency is 3.55 µM (active).

On to `COc1ccccc1C1CN(c2ccccc2)N=C1c1cccs1` (centres undefined), for which the Potency was 25.1 µM (active).

In the case of `Cc1ccc2cc(C)c3nnc(SCC(=O)NCc4ccco4)n3c2c1`, the Potency was 35.5 µM (active).

Regarding `Cc1ccccc1NC(=O)CN1C(=O)S/C(=C\c2cccn2-c2cccc(C(=O)O)c2)C1=O`, the Potency is 14.1 µM (active).

In the case of `O=C(O)c1ccc(CSc2n[nH]c(-c3ccco3)n2)cc1`, the Potency was 39.8 µM (active).

As to `O=C1C2C3C=CC(C3)C2C(=O)N1c1ncn[nH]1` (centres undefined), the Potency is 31.6 µM (active).

For `COc1ccc(N2Cc3cccc(C(=O)O)c3C2=O)cc1`, the Potency is 2.51 µM (active).

With `O=C(Nc1cc2c(oc1=O)CCCC2=O)c1ccc(Cl)cc1`, the Potency was 31.6 µM (active).

Turning to `Cc1ccc(S(=O)(=O)N2CC=C(C(=O)NCc3ccc(F)cc3)CC2)cc1`, the Potency was 28.2 µM (active).

`OC[C@@H]1[C@@H](c2ccc(Cl)cc2)C(c2cccc(Cl)c2)=NN1c1ccccc1`: the Potency was 50.1 µM (active).

Turning to `Cc1ccc(CSc2nnc(SCC(=O)N/N=C/c3c[nH]c4ccccc34)s2)cc1`, the Potency was 5.62 µM (active).

Turning to `S=c1[nH]nc(-c2cccnc2)n1/N=C/c1ccc(Br)s1`, the Potency was 63.1 µM (active).

For `O=C(O)C1C2C=CC(C2)C1C(=O)NCc1cccs1` (centres undefined), the Potency was 31.6 µM (active).

Turning to `O=C(COC(=O)c1cc2c(s1)CCC2)Nc1ccc(F)cc1`, the Potency is 12.6 µM (active).

With `O=C(O)C1C2C=CC(C2)C1C(=O)NCCc1ccncc1` (centres undefined), the Potency was 100 µM (active).

For the molecule `Cc1ccc(C)n1-c1ccc(C(=O)O)cc1`, the Potency was 0.794 µM (active).

Consider `Nc1nonc1-c1nc2ccccc2n1CC(=O)N/N=C/c1ccc(-c2cccc(C(=O)O)c2)o1`, for which the Potency was 14.1 µM (active).

Regarding `CCN(CC)C(=O)CC(c1ccc(OC)cc1)c1c(OC)cc(OC)c2c(-c3ccccc3)cc(=O)oc12` (centres undefined), the Potency was 2.24 µM (active).

Turning to `CCOC(=O)c1sc(NC(=O)C2CC=CCC2C(=O)O)nc1C` (centres undefined), the Potency was 39.8 µM (active).

In the case of `CC(=O)Nc1ccc2c(COC(=O)CC3Sc4ccccc4NC3=O)cc(=O)oc2c1` (centres undefined), the Potency was 15.8 µM (active).

As to `CC(C)CN(C(=O)COC(=O)c1cc2c(s1)CCC2)C1CCS(=O)(=O)C1` (centres undefined), the Potency was 44.7 µM (active).

With `CCCn1c(SCC(=O)NC(=O)NCc2ccco2)n[nH]c1=O`, the Potency was 25.1 µM (active).

As to `Cc1cc(N2C(=O)C3C4C=CC(C4)C3C2=O)ccc1NC(=O)c1cccs1` (centres undefined), the Potency is 70.8 µM (active).

Source of the values: PubChem BioAssay (NCATS).
